The structures appear in SMILES notation. In all, about 310,000 compounds went through this assay and about 14,000 (4.5%) showed an effect of 50% or more. The effect is printed as a negative number. This is one part of a sample in which strong results are shown more often than they occur.
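Also: peak tail current of the secondary pulse compared with the same well before compound.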

Sequence of human ether-à-go-go-related gene (hERG) potassium channel (Q12809 whole entry, looked up): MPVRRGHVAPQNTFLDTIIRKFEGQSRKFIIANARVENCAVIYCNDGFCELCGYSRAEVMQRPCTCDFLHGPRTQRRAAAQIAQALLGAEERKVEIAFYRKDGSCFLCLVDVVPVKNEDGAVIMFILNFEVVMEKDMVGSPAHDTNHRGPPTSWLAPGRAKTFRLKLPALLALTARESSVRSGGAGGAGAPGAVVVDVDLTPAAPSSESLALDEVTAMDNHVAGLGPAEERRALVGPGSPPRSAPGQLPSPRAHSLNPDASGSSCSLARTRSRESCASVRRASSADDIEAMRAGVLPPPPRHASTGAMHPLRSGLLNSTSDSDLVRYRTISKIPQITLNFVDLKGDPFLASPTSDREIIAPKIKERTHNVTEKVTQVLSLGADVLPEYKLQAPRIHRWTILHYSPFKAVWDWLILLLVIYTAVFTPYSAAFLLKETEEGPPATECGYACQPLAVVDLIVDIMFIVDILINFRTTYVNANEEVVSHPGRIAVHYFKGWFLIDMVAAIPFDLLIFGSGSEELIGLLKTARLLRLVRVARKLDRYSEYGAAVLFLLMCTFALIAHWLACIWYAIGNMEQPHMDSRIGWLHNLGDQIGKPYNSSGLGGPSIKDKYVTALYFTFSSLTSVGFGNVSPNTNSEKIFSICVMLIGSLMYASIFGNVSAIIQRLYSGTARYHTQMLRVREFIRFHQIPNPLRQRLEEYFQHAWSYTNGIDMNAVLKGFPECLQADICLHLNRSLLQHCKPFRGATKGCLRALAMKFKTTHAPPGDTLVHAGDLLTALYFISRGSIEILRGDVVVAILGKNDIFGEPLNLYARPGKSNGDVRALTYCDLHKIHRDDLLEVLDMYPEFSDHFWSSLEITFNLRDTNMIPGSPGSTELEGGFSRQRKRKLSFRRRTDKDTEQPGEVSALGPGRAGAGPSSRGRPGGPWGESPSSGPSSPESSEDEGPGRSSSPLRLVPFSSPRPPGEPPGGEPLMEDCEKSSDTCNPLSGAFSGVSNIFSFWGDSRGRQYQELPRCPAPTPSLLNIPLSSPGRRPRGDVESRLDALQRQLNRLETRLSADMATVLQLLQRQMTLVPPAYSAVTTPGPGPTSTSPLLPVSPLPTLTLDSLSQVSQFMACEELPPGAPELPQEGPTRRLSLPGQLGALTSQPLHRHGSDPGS

The assay addresses human ether-à-go-go-related gene (hERG) potassium channel (human, UniProt Q12809). Kind of assay: primary screen, population patch clamp on CHO cells stably expressing hERG; higher = less effect of the substance.
In the case of `COc1cccc2c(=O)c(C(=O)O)c[nH]c12`, the “hERG current change (%, negative = inhibition) at 10uM” value worked out at -0.514%.

In the case of `O=C(NCC1CCCO1)c1ccc(NC(=O)c2ccc([N+](=O)[O-])cc2)cc1` (centres unmarked), the “hERG current change (%, negative = inhibition) at 10uM” value was -2.58%.

Take `O=C(c1ccc2ccccc2c1)N1CCN(c2ccc(C(F)(F)F)cn2)CC1`: the “hERG current change (%, negative = inhibition) at 10uM” value is -2%.

For the compound `CS(=O)(=O)N(CC(=O)Nc1ccc(S(=O)(=O)N2CCOCC2)cc1)c1cccc(F)c1`, the “hERG current change (%, negative = inhibition) at 10uM” value is reported as -9.72%.

For `Cc1ccccc1-c1nc(CS(=O)CC(=O)NCc2ccccc2)c(C)o1` (centres unmarked), the “hERG current change (%, negative = inhibition) at 10uM” value was -21%.

In the case of `CCOC(=O)c1nc(C)n(-c2cc(Cl)cc(Cl)c2)n1`, the “hERG current change (%, negative = inhibition) at 10uM” value is given as -17.5%.

For `CCOc1ccccc1OCC(=O)Nc1c(C)n(C)n(-c2ccccc2)c1=O`, the “hERG current change (%, negative = inhibition) at 10uM” value is -6.05%.

Regarding `COc1ccc(CNC(=O)CN(Cc2ccco2)C(=O)CNS(=O)(=O)c2ccc(C)cc2)cc1`, the “hERG current change (%, negative = inhibition) at 10uM” value is given as -73%.

With `CCNC(=O)/C(=C\C=C\c1ccccc1)NC(=O)c1ccc(Br)o1`, the “hERG current change (%, negative = inhibition) at 10uM” value is listed as -18.2%.

As to `CCN(CC(=O)Nc1c(F)cccc1F)C(=O)C1CC1`, the “hERG current change (%, negative = inhibition) at 10uM” value worked out at 3.28%.

As to `CCN(CC)C(=O)CSc1nc2ccsc2c(=O)n1CCCC(=O)NCCc1ccc(S(N)(=O)=O)cc1`, the “hERG current change (%, negative = inhibition) at 10uM” value turned out to be 24.7%.

On to `CCN1CCN(c2ccc(S(=O)(=O)N3CCCCC3)cc2NC(=O)c2ccc([N+](=O)[O-])o2)CC1`, for which the “hERG current change (%, negative = inhibition) at 10uM” value is on record as -75.9%.

`CCOc1ccccc1N(CC(=O)NCCOC)C(=O)CCC(=O)Nc1ccccn1`: the “hERG current change (%, negative = inhibition) at 10uM” value is 19.6%.

As for `O=C(Oc1c(Br)cc(C(=S)N2CCOCC2)cc1Br)c1ccc(Cl)cc1`, the “hERG current change (%, negative = inhibition) at 10uM” value is recorded as 11.3%.

With `Cc1nnc(SCC(=O)NC2CCCCCC2)n1C`, the “hERG current change (%, negative = inhibition) at 10uM” value is 23.4%.

For the compound `Cc1ccccc1OCc1n(CC(=O)OC2CC(C)CCC2C(C)C)c2ccccc2[n+]1C.[Cl-]` (centres unmarked), the “hERG current change (%, negative = inhibition) at 10uM” value is recorded as -72%.

With `CN(C)S(=O)(=O)N(CC(=O)Nc1ccc2ccccc2c1)c1ccccc1`, the “hERG current change (%, negative = inhibition) at 10uM” value is listed as 8.45%.

`C=CCSC1=C(C#N)C(c2ccccc2OC)CC(=O)N1` (centres unmarked): the “hERG current change (%, negative = inhibition) at 10uM” value is -2.19%.

With `CN(C)S(=O)(=O)c1cccc(NC(=O)COC(=O)CCC(=O)c2ccc(F)cc2)c1`, the “hERG current change (%, negative = inhibition) at 10uM” value is -36%.

For the compound `C=CCN1C(=O)CSc2ccc(C(=O)NCc3ccc(F)cc3)cc21`, the “hERG current change (%, negative = inhibition) at 10uM” value stood at -21.3%.

For the compound `CCCCNC(=O)C(CC)(ONc1ccccc1C(F)(F)F)c1ccccc1` (centres unmarked), the “hERG current change (%, negative = inhibition) at 10uM” value was determined as 6.19%.

For the compound `CCCNC(=O)Cn1sc2nc(C)cc(C)c2c1=O`, the “hERG current change (%, negative = inhibition) at 10uM” value is on record as -6.1%.

Regarding `CC1CC1C(=O)OCC(=O)Nc1cccc(S(=O)(=O)NC2=NCCCCC2)c1` (centres unmarked), the “hERG current change (%, negative = inhibition) at 10uM” value turned out to be -7.64%.

In the case of `CN(CC(=O)Nc1ccccc1Br)C(=O)CN(C)C1CCCCC1`, the “hERG current change (%, negative = inhibition) at 10uM” value is listed as 7.12%.

In the case of `NNc1nc2c(Cl)ccc(Cl)c2s1`, the “hERG current change (%, negative = inhibition) at 10uM” value was found to be 18.6%.

On to `Cc1ccc(CNCc2ccccc2Cl)cc1.Cl`, for which the “hERG current change (%, negative = inhibition) at 10uM” value is reported as -7.02%.

In the case of `CCCCN(C)S(=O)(=O)c1cc(Br)cc2c1N(C(=O)C1CC1)CC2`, the “hERG current change (%, negative = inhibition) at 10uM” value is -51.6%.

Take `O=C(Cn1cc([N+](=O)[O-])cn1)N1CCN(c2ccccc2)CC1`: the “hERG current change (%, negative = inhibition) at 10uM” value is 7.25%.

`COCCN(CCOC)S(=O)(=O)c1ccc(C(=O)Nc2nc(C)c(C(C)=O)s2)cc1`: the “hERG current change (%, negative = inhibition) at 10uM” value is on record as 13%.

Take `COc1ccc2c(c1OC)CN(C)CCc1cc3c(cc1C(O)C2)OCO3` (centres unmarked): the “hERG current change (%, negative = inhibition) at 10uM” value is listed as -27.1%.

For `COc1ccccc1OCC(=O)Nc1cc(S(=O)(=O)N2CCCCC2)ccc1N1CCCCC1`, the “hERG current change (%, negative = inhibition) at 10uM” value is 2.21%.

Turning to `Nc1nnnn1CC(=O)N/N=C/c1ccc(-c2cccc(Cl)c2)o1`, the “hERG current change (%, negative = inhibition) at 10uM” value is listed as 8.79%.

`Cc1ccc(S(=O)(=O)Oc2ccc(C(c3c(C)[nH][nH]c3=O)c3c(C)[nH][nH]c3=O)cc2)cc1`: the “hERG current change (%, negative = inhibition) at 10uM” value is -1.83%.

For `N#Cc1cccnc1N1CCN(C(=O)c2cccs2)CC1`, the “hERG current change (%, negative = inhibition) at 10uM” value amounted to -1.7%.

In the case of `COc1cc(OC)c2ccc(=O)oc2c1C(CCN1CCCC(C)C1)c1ccc(N(C)C)cc1` (centres unmarked), the “hERG current change (%, negative = inhibition) at 10uM” value is given as -10.6%.

For `CCOC(=O)C1(Cc2cccc(F)c2)CCN(CCCn2cccn2)CC1`, the “hERG current change (%, negative = inhibition) at 10uM” value is reported as -74.6%.

On to `CCOc1ccc(C(CCc2ccccc2)NC(=O)c2ccccc2)cc1OCC` (centres unmarked), for which the “hERG current change (%, negative = inhibition) at 10uM” value is -19.1%.

In the case of `COCC(=O)Nc1nnc(COc2ccc(Cl)cc2)s1`, the “hERG current change (%, negative = inhibition) at 10uM” value is on record as -0.556%.

Regarding `CCN(CC(=O)Nc1ccccc1OC)C(=O)C1CCCC1`, the “hERG current change (%, negative = inhibition) at 10uM” value came out at 0.547%.

As to `CCCCCCn1nc(C(=O)N(CCOC)c2c(N)n(CCCC)c(=O)[nH]c2=O)c2ccccc2c1=O`, the “hERG current change (%, negative = inhibition) at 10uM” value was found to be -1.87%.

Regarding `CCN1C(=O)C(CC(=O)Nc2ccc(OC)cc2)N(Cc2cccnc2)C1=S` (centres unmarked), the “hERG current change (%, negative = inhibition) at 10uM” value came to -2.39%.

Consider `CCN1CCN(c2ccc(S(=O)(=O)N3CCCCC3)cc2NC(=O)/C=C/c2ccc(OC(F)F)cc2)CC1`, for which the “hERG current change (%, negative = inhibition) at 10uM” value was -50.2%.

For the compound `O=C(c1ccc2c(c1)OCO2)N1CCN(c2ccc(C(F)(F)F)cn2)CC1`, the “hERG current change (%, negative = inhibition) at 10uM” value was -55.6%.

As to `OC1(c2ccccc2F)CCN(Cc2nnnn2Cc2ccc(F)cc2)CC1`, the “hERG current change (%, negative = inhibition) at 10uM” value turned out to be 8.52%.

Turning to `Cc1cccc(C(=O)Oc2ccc(/C=N/NC(=O)c3ccc(O)cc3)cc2)c1`, the “hERG current change (%, negative = inhibition) at 10uM” value came out at 28.6%.

`Cl.NS(=O)(=O)c1cccc(N2CCNCC2)c1`: the “hERG current change (%, negative = inhibition) at 10uM” value is reported as 11.7%.

Take `c1ccc(Oc2cccc(OCCn3cncn3)c2)cc1`: the “hERG current change (%, negative = inhibition) at 10uM” value is listed as -12.7%.

Consider `CC(C)Cn1c(N2CCN(C(=O)c3cccs3)CC2)nc2ccccc21`, for which the “hERG current change (%, negative = inhibition) at 10uM” value was -73.6%.

Regarding `Cc1ccc(C(=O)N2CCCC(c3nc4c(nnn4Cc4ccccc4)c(=O)[nH]3)C2)cc1` (centres unmarked), the “hERG current change (%, negative = inhibition) at 10uM” value was -62.4%.

Regarding `Cc1cccc(OCC(O)CN2CCOCC2)c1.Cl` (centres unmarked), the “hERG current change (%, negative = inhibition) at 10uM” value is 10.9%.

Take `COc1ccccc1C(=O)Nc1nnc(S(=O)(=O)N2CCCCCC2)s1`: the “hERG current change (%, negative = inhibition) at 10uM” value is given as 3.54%.

As to `CCC(C(=O)NCc1cccs1)n1nc(C)n2c(cc3occc32)c1=O` (centres unmarked), the “hERG current change (%, negative = inhibition) at 10uM” value was 0.0905%.

Turning to `COc1ccc(N2CCN(CC(=O)c3c(C)n(C)c4ccc(OC)cc34)CC2)cc1`, the “hERG current change (%, negative = inhibition) at 10uM” value is recorded as -4.1%.

Consider `O=C(CCc1ccccc1Cl)NC1CCCN(c2ccc(C(F)(F)F)cn2)C1` (centres unmarked), for which the “hERG current change (%, negative = inhibition) at 10uM” value is listed as 13.4%.

With `O=C1c2ccccc2CN1CCSC(=S)N1CCOCC1`, the “hERG current change (%, negative = inhibition) at 10uM” value is -8.59%.

`CCCc1nnc(NC(=O)CN2CCN(C)CC2)s1.Cl`: the “hERG current change (%, negative = inhibition) at 10uM” value is -1.91%.

Regarding `CC(=O)NCCn1c(SCC(=O)c2ccccc2)nc2ccccc2c1=O`, the “hERG current change (%, negative = inhibition) at 10uM” value is recorded as -29.9%.

Take `CC(=O)CCC(=O)N1CCCC(N2CCN(c3cccc(Cl)c3)CC2)C1` (centres unmarked): the “hERG current change (%, negative = inhibition) at 10uM” value came to -2.63%.

On to `Cc1ccc(Cl)cc1N1CCN(CC(=O)Nc2ccc(CN3CCCCC3)cc2)CC1.Cl`, for which the “hERG current change (%, negative = inhibition) at 10uM” value is on record as -71.1%.

For the origin of these results see article PMC4336329 (PLoS ONE, 2015).
